Measured values published in PubChem BioAssay AID651820 (National Center for Advancing Translational Sciences (NCATS), 2012).
About 12,000 (3.5%) of roughly 340,000 compounds were called active. Not shown: some 18% with an inconclusive outcome. What follows is part of a selection rich in actives, with near analogues and random picks from the rest. A number with no mark means an inactive call. Calls come from the whole dose curve; as a rule, active = well fitted inhibition curve with a large enough effect; inconclusive = small, poorly fitted or top-dose-only effect, or another doubt; inactive = no such curve, though single readings can be large or run the other way.
% is set by controls: 0 for no effect and ±100 for the full control effect; potency is the fitted concentration of half-maximal effect.

Assay: qHTS Assay for Inhibitors of Hepatitis C Virus (HCV)
Details: Huh7.5.1 HCVcc-Cre infection, luciferase reporter, 44 h; series mostly up to 41.8 µM; activity change, negative = inhibition: at the top concentration
How it was run: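 Reporter virus HCVcc-Cre (~0.5 moi) infects cells exposed to compound; seeding density 1,000 cells/well with 4 h settling beforehand. Luminescence, 15 sec read, taken 44 h post-infection following a 15 min RT substrate incubation.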
With `Nn1c(SCC(=O)NC2CCCc3ccccc32)nnc1C1CC1` (centres undefined) the “activity change, negative = inhibition” value was -12.4%. For `CCCCCCSc1ccc([C@@H]2[C@@H]3C(=O)N(CC)C(=O)[C@@H]3[C@]3(C(=O)OC)CCCCN23)cc1OC`, the “activity change, negative = inhibition” value was 5.98%. Work on `C=CCCC(=O)N1C[C@H]2CON(C)[C@H]2C[C@H]1c1cccc(Nc2ccccc2)c1` yielded an activity change, negative = inhibition of -15.5% [at 8.37 µM]. With `COc1ccc(CCNC(=O)COC(=O)c2ncc(Cl)c(Cl)c2Cl)cc1OC` the “activity change, negative = inhibition” value was 5.04%. With `Cc1ccccc1C(=O)N1CCN(c2ccc(NC(=O)c3cccs3)cc2)CC1` the Potency was 11.2 µM (active). For `C=C(C)COc1ccc(-c2nc(N)ncc2-c2ccccc2OC)c(O)c1`, the Potency was 10 µM (active). In the case of `C#CCOCCOCCOCCNc1nc(N2CCN(C(=O)[C@H](CCCCN)n3cc(CCC(=O)O)nn3)CC2)nc(N2CCN(C(=O)[C@H](CCCCN)n3cc(CC(C)O)nn3)CC2)n1` (some centres undefined), the “activity change, negative = inhibition” value is reported as 0.129%. For `CN(C)CCOc1ccc(Cl)cc1C(C)(C)C`, the “activity change, negative = inhibition” value was 2.11%. In the case of `CSCc1cc(N2CCOCC2)nc(SCc2ccc(Cl)cc2Cl)n1`, the “activity change, negative = inhibition” value is reported as -16.6%. In the case of `CC(=O)Nc1ccc(-c2csc(NC=C3C(=O)OC(C)(C)OC3=O)n2)cc1`, the “activity change, negative = inhibition” value is reported as -9.72%. With `COc1ccc(C(=O)C[n+]2ccc(N)c(C)c2C)cc1` the Potency was 2.24 µM (active). With `CCN([C@H](CO)C(C)C)S(=O)(=O)c1ccccc1Br` the “activity change, negative = inhibition” value was 0.83%. With `COc1ccc(NC(=O)Nc2ccc3c(c2)C(=O)N([C@H](C)CO)C[C@H](C)[C@@H](CN(C)C(=O)Nc2ccc4c(c2)OCO4)O3)cc1` the “activity change, negative = inhibition” value was -11.7%. In the case of `C/[N+]([O-])=C\c1ccc([N+](=O)[O-])o1`, the “activity change, negative = inhibition” value is reported as -3.61%. For `COc1ccc(S(=O)(=O)NC(C)C)cc1C(=O)NC1CCCCC1`, the “activity change, negative = inhibition” value was 6.33%. For `CCN(CC)CCCNC(=O)c1cn(C)c2ccc(S(=O)(=O)N(C)C3CCCCC3)cc2c1=O`, the “activity change, negative = inhibition” value was -9.03%. With `COc1ccc2c(c1)C(=O)CC(c1ccccc1)O2` (centres undefined) the “activity change, negative = inhibition” value was -13.2%. In the case of `O=C(Cn1cnc2ccccc2c1=O)NNC(=O)c1ccccc1F`, the “activity change, negative = inhibition” value is reported as 17.9%. With `COc1ccc(Cc2nc(-c3ccccn3)no2)cc1OC` the “activity change, negative = inhibition” value was 12.1%. With `O=C1C=CN2CCCC2CC1` (centres undefined) the “activity change, negative = inhibition” value was -5.11%. In the case of `COc1ccccc1C(=O)NCC(=O)OCC(=O)Nc1nnc(-c2ccccc2)o1`, the “activity change, negative = inhibition” value is reported as 14.5%. In the case of `Cc1cc(C)cc(C(=O)NCCN2CCOCC2)c1`, the “activity change, negative = inhibition” value is reported as 25.1%. For `CNC(=O)C1CC(=O)N(c2ccc(OCC(=O)Nc3ccccc3C)cc2)C1` (centres undefined), the “activity change, negative = inhibition” value was -3.97%. With `CC(=O)N(Cc1cc(=O)[nH]c2ccccc12)c1ccc(C)cc1C` the “activity change, negative = inhibition” value was 19.2%. In the case of `O=C(CNC(=O)c1ccc(F)cc1)c1ccccc1`, the “activity change, negative = inhibition” value is reported as 12.2%. For `Cn1nnnc1SCC(=O)Nc1nc2ccccc2s1`, the “activity change, negative = inhibition” value was -9.51%. With `CCN(Cc1cc2cc(C)ccc2[nH]c1=O)S(=O)(=O)c1ccccc1` the Potency was 11.2 µM (active). With `CC(C)(C)NCCCOc1ccc(Cl)cc1C(C)(C)C` the Potency was 5.01 µM (active). For `Nc1c(N(Cc2ccco2)C(=O)c2cccc(F)c2)c(=O)[nH]c(=O)n1Cc1ccccc1`, the “activity change, negative = inhibition” value was 7.23%. With `CC[C@]1(C(=O)OC)[C@H]2C(=O)N(C)C(=O)[C@H]2[C@H]2CN(C)C(=NCc3ccccc3)N21` the “activity change, negative = inhibition” value was 3.22%. For `Cc1cccc(-c2nc(Nc3ccc(O)cc3)c3ccccc3n2)c1`, the Potency was 12.6 µM (active). `CCN1C[C@@H]2[C@@H]3C(=O)N(Cc4ccccc4)C(=O)[C@@H]3[C@](Cc3ccccc3)(C(=O)OC)N2C1=NC1CCCCC1` gave an activity change, negative = inhibition of 11.2% [at 8.37 µM]. With `CCn1c2c(c3ccc(OC)cc31)CCCC2=O` the Potency was 1.26 µM (active). With `CC1O[C@H](OC2C(COC3OC(CO)C(O)[C@H](O)C3O)OC(OC3CC[C@]4(C)C(CC[C@@]5(C)[C@@H]4C=C[C@]46OC[C@@]7(CCC(C)(C)C[C@H]74)C(O)C[C@@]56C)C3(C)C)C(O)C2O)C(O)C(O)C1O` (some centres undefined) the “activity change, negative = inhibition” value was 3.93%. Work on `COc1ccc(N2CCN(S(=O)(=O)c3cc4c5c(c3)C(C)C(=O)N5CCC4)CC2)cc1` (centres undefined) yielded an activity change, negative = inhibition of 0.733% [at 8.37 µM]. For `O=C(CCNC(=O)c1ccc(Br)cc1)Nc1cccc(S(=O)(=O)N2CCCCC2)c1`, the “activity change, negative = inhibition” value was -9.26%. With `Cc1ccc(OCC(O)CN2CCN(CC(O)COc3ccc(C)cc3Cl)CC2)c(Cl)c1` (centres undefined) the Potency was 25.1 µM (active). For `CC1(C)CC(N2CCN(C(c3ccccc3)c3ccccc3)CC2)=CC(=[N+]2CCCCC2)C1`, the Potency was 3.16 µM (active). In the case of `Cc1cc(C(=O)N/N=C/c2ccc(N3CCOCC3)cc2)c(C)o1`, the “activity change, negative = inhibition” value is reported as -11.3%. In the case of `CC(=O)Nc1ccc(NC(=O)CSc2nnc(C3CC3)n2-c2ccccc2)cc1`, the “activity change, negative = inhibition” value is reported as -9.37%. With `COc1cc2c(cc1OC)CN(C(C)C(=O)Nc1cccc(S(=O)(=O)N3CCOCC3)c1)CC2` (centres undefined) the “activity change, negative = inhibition” value was -7.17%. For `Cc1ccc(-c2csc(NC(=O)Cc3cccs3)n2)cc1C`, the “activity change, negative = inhibition” value was -1.69%. For `COc1cc(OC)cc(-c2c(-c3cccs3)c3cc(-c4ccc(OC)nc4)ccc3n2C)c1`, the “activity change, negative = inhibition” value was -8.98%. `COC(=O)[C@]1(C)N[C@H](CN(C)C(=O)c2ccc(C(C)(C)C)cc2)[C@@H]2C(=O)N(C)C(=O)[C@@H]21` showed an activity change, negative = inhibition of -14.2% [at 8.37 µM]. For `NS(=O)(=O)c1ccc(CCNC(=O)CCCn2c(SCC(=O)N3CCCC3)nc3ccsc3c2=O)cc1`, the Potency was 2 µM (active). In the case of `C=CC[C@@H](CC(=O)NCCO)C(=O)N[C@H](C)COC(=O)[C@@H](CC=C)CC(=O)OC(C)(C)C`, the “activity change, negative = inhibition” value is reported as 4.28%. With `NC(=O)C1(Nc2ccc(-c3ccccc3)cc2)CCCC1` the “activity change, negative = inhibition” value was -9.54%. With `CC(C)Cn1c(N)c(C(=O)COC(=O)C2CCCN2C(=O)c2cccs2)c(=O)n(C)c1=O` (centres undefined) the “activity change, negative = inhibition” value was 10.3%. With `NC(=O)COC(=O)/C=C/c1ccc2ccccc2n1` the “activity change, negative = inhibition” value was -4.15%. With `C[C@@H]1CN([C@H](C)CO)C(=O)c2cc(NC(=O)NC3CCCCC3)ccc2O[C@H]1CN(C)S(C)(=O)=O` the “activity change, negative = inhibition” value was 0.0101%. With `O=C(NCC1(N2CCCCC2)CCCCC1)c1ccc(NS(=O)(=O)c2ccc(F)cc2)cc1` the “activity change, negative = inhibition” value was 0.79%. In the case of `O=C(c1ccc(Cl)c(S(=O)(=O)N2CCCCCC2)c1)N1CCN(c2ccc(O)cc2)CC1`, the “activity change, negative = inhibition” value is reported as -27%. In the case of `NC(=O)c1ncn([C@@H]2O[C@H](CN=C3NS(=O)(=O)c4ccccc43)[C@@H](O)[C@H]2O)n1`, the “activity change, negative = inhibition” value is reported as 13.5%. With `CCN(C(=O)COC(=O)c1sccc1C)c1c(N)n(Cc2ccccc2)c(=O)[nH]c1=O` the “activity change, negative = inhibition” value was -7.3%. In the case of `O=S(=O)(O)c1cc2onnc2c2ccccc12`, the “activity change, negative = inhibition” value is reported as 8.72%. For `COC(=O)c1c(NC(=O)CCCC(=O)O)sc2c1CCCCC2`, the “activity change, negative = inhibition” value was -1.74%. For `COC(=O)c1ccc(SCc2ccccc2)nc1`, the “activity change, negative = inhibition” value was 4.39%. In the case of `COc1cccc(-c2cc3nc4c(c(N5CCC6(CC5)OCCO6)n3n2)CCCC4)c1`, the Potency is reported as 12.6 µM (active). In the case of `COc1cc(OC)c(C(=O)NNC(=O)c2ccc(NS(=O)(=O)c3cccs3)cc2)cc1OC`, the “activity change, negative = inhibition” value is reported as -11.4%. For `Cc1cc(Br)ccc1NC(=O)c1sc2ncn(CC(=O)N3CCN(c4ccccn4)CC3)c(=O)c2c1C`, the “activity change, negative = inhibition” value was 9.26%. With `COc1ccc(CC(=O)Nc2ccccc2NC(=O)c2ccco2)cc1OC` the “activity change, negative = inhibition” value was -1.79%. In the case of `COc1ccc(S(=O)(=O)N2CCOCC2)cc1NC(=O)CC1CC2CCC1C2` (centres undefined), the “activity change, negative = inhibition” value is reported as 2.91%. With `CC1=CC(C)(C)Nc2ccc(OC(=O)CN3C(=O)C4CCCCC4C3=O)cc21` (centres undefined) the Potency was 11.2 µM (active). With `Cc1cnc(NC(=O)c2ccc(Cl)nc2)s1` the “activity change, negative = inhibition” value was 12.2%.
